Sampled rows, rich in hits. Any-hit rate of the full collection: about 22%.
CYP2C9 inhib – human CYP2C9 inhibition. P11712. CYP2C9 Supersomes, luciferin-H conversion, luminescence. inhibition, % at 5 µM. hit rate 20% among 96,000. AID 777;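 active means blocking of liver enzyme CYP2C9 beyond about 50% at 5 µM, limit read from the data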
CYP2C9 act – CYP2C9 (human) activation; P11712; recombinant CYP2C9, luciferin-H conversion, luminescence; active compounds read high; factor 1 = untreated enzyme, 0 = blocked; activation factor at 5 µM; hit rate 1.4% among 96,000;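 active means activation factor of 2 or more for CYP2C9 at a 5 µM dose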;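 further: 0 = sulfaphenazole-blocked wells and 1 = vehicle-only wells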
Measles CPE – protection of cells from measles virus | protection (pct of control), % at 4 µM | Measles virus-infected cells, CPE protection, absorbance | hit rate 1.5% among 140,000; in the data active means protection mostly above about 24%, no sharp cut-off; inactive means mostly below about 26%
CYP2C19 act – activators of human cytochrome P450 2C19; 96,000 tested, under 10 active; recombinant CYP2C19, luciferin-H EGE luminescence; active compounds read high; 0 = fully inhibited enzyme, 1 = untreated enzyme; AID 1025; activation factor at 5 µM; P33261;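 active means activation factor of at least 2 at 5 µM in the primary screen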;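 further: 0 = wells with 2.5 mM tranylcypromine and 1 = vehicle-only wells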
Target sequence (P33261 whole entry, looked up): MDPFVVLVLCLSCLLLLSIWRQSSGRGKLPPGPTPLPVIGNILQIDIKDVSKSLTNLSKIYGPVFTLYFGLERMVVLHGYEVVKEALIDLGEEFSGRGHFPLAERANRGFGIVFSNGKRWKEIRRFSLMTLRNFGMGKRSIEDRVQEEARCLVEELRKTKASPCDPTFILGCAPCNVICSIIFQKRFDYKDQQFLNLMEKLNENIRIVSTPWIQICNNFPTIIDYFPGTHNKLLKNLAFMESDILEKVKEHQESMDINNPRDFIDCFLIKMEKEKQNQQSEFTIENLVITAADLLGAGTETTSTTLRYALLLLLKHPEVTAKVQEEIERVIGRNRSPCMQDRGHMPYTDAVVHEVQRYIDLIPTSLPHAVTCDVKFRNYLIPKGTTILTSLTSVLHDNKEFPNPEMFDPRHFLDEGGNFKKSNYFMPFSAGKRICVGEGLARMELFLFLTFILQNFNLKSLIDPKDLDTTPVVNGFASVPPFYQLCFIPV
CYP2C19 inhib – human CYP2C19 inhibition; P33261; inhibition, % at 5 µM; CYP2C19 Supersomes, luciferin-H EGE luminescence, 30 min; hit rate 21% among 96,000;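 active means CYP2C19 inhibition above a set limit at 5 µM in the primary screen, cut at about 50% in these data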;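 further: plate controls were negative control wells for no effect and 2.5 mM tranylcypromine positive control for full effect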
An asterisk follows results filed as active; · = no result given.

SMILES | CYP2C9 inhib | CYP2C9 act | Measles CPE | CYP2C19 act | CYP2C19 inhib
CCOCCCNc1nc2ccccc2[nH]1 | 3 | 1 | 46* | 0.9 | 7
CCc1nc2oc3ccccc3c(=O)c2c(=O)n1Cc1ccccc1 | 4 | 1 | 4 | 1 | 3
CN(CCc1ccccn1)S(=O)(=O)c1ccccc1F | -33 | 1.3 | · | 0.4 | 64*
Cc1cccc(C)c1OCC(=O)N/N=C/c1cc2c(cc1[N+](=O)[O-])OCO2 | 36 | 0.6 | 11 | 0.5 | 48
O=C(O)CCCn1c(=O)[nH]c2ccccc2c1=O | 6 | 0.9 | 7 | 1.1 | -6
Cc1ccc(C(=O)N2CCN(c3ccc(NC(=O)CSc4ccc(Cl)cc4)cc3)CC2)cc1 | · | · | 9 | · | ·
CCCCn1c(CN2CCN(C(=O)c3ccco3)CC2)nc2c1c(=O)n(C)c(=O)n2C | · | · | 5 | · | ·
COc1cc(C(=O)Nc2cc(Cl)ccc2C)c(-n2cnnn2)cc1OC | -19 | 1.2 | 25 | 1.1 | -12
Cc1ccc(C2C(/C=C3/SC(=S)NC3=O)=C(c3cccs3)Oc3ccccc32)cc1 (configuration not stated) | 68* | 0.3 | 5 | 1 | 1
COc1ccc2cc(Br)ccc2c1CC(=O)NC1CC(C)(C)NC(C)(C)C1 | 13 | 0.9 | 11 | 0.8 | 17
O=C(CSc1nc2ccccc2o1)c1cc2ccccc2oc1=O | · | · | 3 | · | ·
COc1ccc(S(=O)(=O)N(C)C)cc1NS(=O)(=O)c1ccc(F)c(F)c1F | · | · | 4 | · | ·
CCOC(=O)c1sc2nc(NC(=O)COc3ccccc3)sc2c1C | 86* | 0.1 | 14 | 0.5 | 51*
COCCN1C(=O)N[C@@H](c2ccc(Br)cc2)C(C(C)=O)=C1C | · | · | 11 | · | ·
COC(=O)c1ccc(Cn2cc(Cl)cn2)cc1 | 53* | 0.5 | 6 | 0 | 99*
CN1CCN(C2=C(Cl)C(=O)N(Cc3ccccc3)C2=O)CC1 | 14 | 0.9 | 13 | 0.4 | 64*
C=CCn1c(=O)/c(=C/c2cc(OC)c(OC)c(OC)c2)s/c1=C(/C#N)c1nc2ccccc2n1C | 3 | 1 | 7 | 0.9 | 10
O=C1CCCC2=C1C(c1ccncc1)c1c(nc(SCc3ccccc3Cl)[nH]c1=O)N2 (configuration not stated) | 95* | 0.1 | 7 | 0.2 | 85*
COc1ccccc1OCC(=O)N(Cc1nc(-c2ccc(Cl)cc2)no1)C(C)C | -64 | 1.6 | 4 | 0.2 | 78*
COC(=O)C(NC(=O)c1ccc(F)cc1)(Nc1nc(C)cs1)C(F)(F)F (configuration not stated) | -4 | 1 | 14 | 0.6 | 37
COCCN(C(=O)CNC(=O)c1cccs1)C(C(=O)NC1CCCC1)c1cccs1 (configuration not stated) | 47 | 0.5 | 23 | 0.4 | 56*
CCNc1nc(N)c(C(=O)c2ccc(Cl)s2)s1 | 54* | 0.5 | 3 | 0.2 | 83*
CCOc1ccc2nc(NC(=O)C(NS(=O)(=O)c3cccs3)C(C)C)sc2c1 (configuration not stated) | 3 | 1 | 5 | 1 | 0
COc1cc(OC)c(NC(=S)Nc2cccc(C(C)=O)c2)cc1Cl | 34 | 0.7 | 5 | 0.5 | 54*
O=C(C1CC(c2cccc(Br)c2)=NO1)N1CCc2ccccc2C1 (configuration not stated) | -46 | 1.5 | 1 | 0.7 | 28
SMILES | CYP2C9 inhib | CYP2C9 act | Measles CPE | CYP2C19 act | CYP2C19 inhib
Cc1cc(C)c(C)c(S(=O)(=O)Nc2ccc(OCC(=O)O)cc2)c1C | 76* | 0.2 | 6 | 1.1 | -8
COCCCNC(=O)CN(c1cccc(Cl)c1)S(C)(=O)=O | -28 | 1.3 | 6 | 0.9 | 14
CC(Sc1nc2ccccc2s1)C(=O)NC1CCCc2ccccc21 (configuration not stated) | · | · | 8 | · | ·
O=C(NCCCO)c1ccc2[nH]c3c(c2c1)CCCC3 | 2 | 1 | 1 | 0.6 | 40
Cn1cccc1Cc1nnc(SCC(=O)Nc2ccc(F)cc2)n1-c1ccc(F)cc1 | 28 | 0.7 | 4 | 0.9 | 10
Cc1ccc(-c2csc(N(Cc3ccccc3)C(=O)COc3ccccc3)n2)cc1 | 31 | 0.7 | · | 0.9 | 7
O=C1/C(=C\c2cccs2)Sc2ccc3ccccc3c21 | · | · | 14 | · | ·
CCOc1ccc(-c2nc(CSCC(=O)NCc3ccco3)c(C)o2)cc1 | 76* | 0.2 | 23 | 0.3 | 67*
CC1(C)C(=O)OC(c2c(F)c(F)c(F)c(F)c2F)C2(CCCCC2)C1=O (configuration not stated) | 0 | 1 | 17 | 0.9 | 7
O=C1CCC/C(=N/NC(=O)c2ccc(CN3c4cccc5cccc(c45)S3(=O)=O)cc2)C1 | · | · | 8 | · | ·
COc1cccc(C2CC(=O)N3CN(c4cccc(Cl)c4C)CSC3=C2C#N)c1OC (configuration not stated) | 97* | 0 | 14 | 0.9 | 8
NC(=O)c1ccsc1NC(=O)COc1ccccc1 | 65* | 0.4 | 9 | 0.6 | 44
COc1ccc(S(=O)(=O)NCCCCNS(=O)(=O)c2ccc(OC)cc2)cc1 | -28 | 1.3 | 6 | 0.8 | 24
CCCCc1ccc(NS(=O)(=O)c2cccs2)cc1 | 59* | 0.4 | 34 | 0.5 | 49
CCOc1cc(C2NC(=O)NC(O)(C(F)(F)F)C2C(=O)c2ccc(OC)cc2)ccc1O (configuration not stated) | 8 | 0.9 | 0 | 0.9 | 11
Nc1c(C(=O)NCc2ccco2)c2nc3ccccc3nc2n1CCc1ccccc1F | 52* | 0.5 | 0 | 0.6 | 38
CCOc1ccc(C(C)(C)C)cc1S(=O)(=O)N1CCOCC1 | 50* | 0.5 | 25 | 0.3 | 68*
O=C(N/N=C/c1ccc2c(c1)OCO2)c1cc(-c2ccc(F)cc2)nc2ccccc12 | · | · | 12 | · | ·
Cc1ccc2c(c1)N(CC(=O)N1CCCc3ccccc31)C(=O)CO2 | 10 | 0.9 | 4 | 0.7 | 34
CC(C)(C)c1csc(NC(=O)c2ccc(Cl)s2)n1 | 31 | 0.7 | 3 | 0.8 | 15
O=C1c2ccccc2S(=O)(=O)N1CC(O)COc1ccc(Br)cc1 (configuration not stated) | 69* | 0.3 | 8 | 0 | 100*
COCCn1c(SCC(=O)NCc2ccco2)nnc1C(C)C | · | · | 6 | · | ·
Cc1onc(-c2ccccc2Cl)c1C(=O)NC(=S)Nc1ccccc1C(N)=O | · | · | 18 | · | ·
COc1cc(-c2csc(C)n2)ccc1O | -13 | 1.1 | 3 | 0.9 | 6
